Compound activity from PubChem BioAssay.
NFkB transloc pot = enhances IL-1B driven NFkB nuclear translocation; activation, % at 2 µM; HUVEC IL-1B NFkB p65 nuclear translocation imaging; 94,000 tested, 0.3% active;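 active = activation above 40%, about the mean plus 3 SD, also judged a hit on visual image review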;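 also: percent activation is computed from the nuclear over cytoplasmic p65 intensity ratio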
VCAM1 TNFa inh = reduces TNF alpha induced VCAM1 expression in HUVEC | HUVEC TNFa-induced VCAM-1 immunofluorescence, high-content imaging | inhibition, % at 2 µM | 95,000 tested, 0.48% active | AID 802;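 active = inhibition above the batch mean plus 3 SD, with images confirmed as a hit by eye, cut at about 37% in these data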;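 also: 0% = TNF-stimulated DMSO wells and 100% = unstimulated control wells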
TNFa cytotox = HUVEC cytotoxicity counter-screen, TNF alpha stimulated. HUVEC TNFalpha-stimulated, Hoechst cell count, imaging. cell count reduction, % at 2 µM. 93,000 tested, 0.17% active;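 active = cell count reduction exceeding the screen mean by over 5 SD, scaled to untreated wells per plate, cut at about 78% in these data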;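 also: cells counted after 24 h of TNF alpha exposure following the 1 h pretreatment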
IL1B cytotox = HUVEC cytotoxicity counter-screen, IL-1B stimulated. 94,000 tested, 0.41% active. AID 845. cell count reduction, % at 2 µM. HUVEC cell count loss, Hoechst imaging;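 active = cell count reduction more than 3 SD above the screen-wide mean, cut at about 70% in these data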;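 also: normalized per plate to untreated control cells as the no-loss baseline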
NFkB transloc inh = blocks IL-1B driven NFkB nuclear translocation in HUVEC cells; HUVEC IL-1B NFkB p65 nuclear translocation imaging; inhibition, % at 2 µM; 94,000 tested, 0.43% active;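 active = inhibition above about 30% together with a positive call from visual inspection of the well image, limit read from the data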;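 also: nuclear over cytoplasmic p65 intensity ratio measured by imaging; 0% = IL-1B stimulated DMSO wells and 100% = unstimulated DMSO wells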
Starred values were filed as active, the others as inactive; nt = no result given. The list is not random: actives were taken first. Their share in the collection is about 1.5%.

SMILES | NFkB transloc pot | VCAM1 TNFa inh | TNFa cytotox | IL1B cytotox | NFkB transloc inh
COc1ccc(OCC(=O)c2c(O)c3ccccc3oc2=O)cc1 | -13 | 13 | -10 | 94* | 13
CC(=O)Nc1sc(C)c(C)c1C(=O)OC1CCOC1=O (configuration not stated) | 25 | -2 | -2 | -11 | -25
Cc1ccc(Oc2ccc(-c3nc(N)nc(N)n3)cc2)cc1 | -97 | -2 | 2 | 86* | 97*
COC(=O)C1=C(C)N(C)C(=O)NC1c1cc(Cl)c(O)c(OC)c1 (configuration not stated) | 10 | 10 | -1 | 4 | -10
O=C(O)CCCC(=O)Nc1ccc(C(=O)N2CCCCC2)cc1 | -3 | 5 | -12 | -20 | 3
CC(C)N(CCc1ccncc1)C(=O)Nc1ccc(Cl)c(Cl)c1 | 43* | -38 | 15 | 7 | -43
Cc1cc(C)n2c(SCc3ccccc3Cl)nnc2n1 | -31 | 18 | -15 | 27 | 31*
CCn1c(SCC(=O)NCc2ccco2)nc2c1c(=O)n(C)c(=O)n2C | 18 | 0 | -38 | -7 | -18
Cc1ccc(Oc2ncccc2/C=N/OCc2ccc(Cl)c(Cl)c2)cc1 | 6 | -3 | 7 | 11 | -6
CCOc1ccccc1NC(=O)N1CCCC1C(=O)Nc1ccc(NC(C)=O)cc1 (configuration not stated) | 11 | 15 | 1 | -12 | -11
CCCCSc1nnc2nc(C)cc(C)n12 | -1 | 3 | -30 | -4 | 1
CCCCn1c(-c2ccc([N+](=O)[O-])cc2)n[nH]c1=S | 2 | -19 | -8 | 56 | -2
CC(C)C(OC(=O)c1nsc(Cl)c1Cl)C(=O)NCc1ccc2c(c1)OCO2 (configuration not stated) | -96 | -33 | nt | 86* | -5
Cc1cc(C)n(-c2nc(-c3ccccc3)cs2)n1 | 6 | 4 | 16 | 14 | -6
Cn1c(N)c(C(=O)COC(=O)CCc2c[nH]c3ccccc23)c(=O)n(C)c1=O | 55* | 12 | -10 | -3 | -55
CC(C)OCCCNC(=O)c1cccs1 | 28 | 18 | 0 | -9 | -28
CCOC(=O)c1ccc(Nc2nc(-c3cccnc3)nc3ccccc23)cc1 | 18 | -14 | -32 | 86* | -18
Cc1nc(SCc2ccc(Br)cc2)[nH]c(=O)c1C | 0 | 67* | 33 | 8 | 0
CCC(COC(=O)Nc1cccc(C)c1C)NC(=O)OCC(C)C (configuration not stated) | -31 | 0 | -1 | 3 | 31*
CCCCOC(=O)C1[C@H]2C(=O)N(CCc3ccccc3)C[C@]23C=C[C@H]1O3 (some centres not stated) | 27 | 18 | -12 | -14 | -27
Cc1cccc(OCC(=O)Nc2cc(C)ccc2O)c1 | 1 | 58* | -4 | 0 | -1
O=C(O)C1CC=CCC1C(=O)N1CCCC1 (configuration not stated) | -2 | 82* | 96* | -23 | 2
Cc1cc(-n2nnc3ccccc32)nc2ccccc12 | 4 | 12 | 1 | -22 | -4
CCCCC(=O)NC(=S)Nc1ccccc1C(=O)Nc1ccccc1 | -4 | 93* | 90* | 11 | 4
CCc1ccc(C2CC(c3ccccc3)n3ncnc3N2)cc1 (configuration not stated) | 42* | -3 | -24 | 9 | -42
SMILES | NFkB transloc pot | VCAM1 TNFa inh | TNFa cytotox | IL1B cytotox | NFkB transloc inh
O=[N+]([O-])c1cc(/C=N\Nc2nccs2)ccc1O | 15 | -13 | 6 | 6 | -15
CC(C)CCC1CC(CSC(=N)N)OC1=O (configuration not stated) | 9 | 17 | -5 | -43 | -9
CCOC(=O)c1[nH]c(C)c(C(=O)N2CCc3ccccc32)c1C | 100* | 54* | 58 | 15 | -100
N#C/C(=C(\O)Cc1ccccc1)c1nc2ccccc2[nH]1 | 25 | 27 | 12 | 10 | -25
CC1(C)Cc2c(sc(NC(=O)C(C)(C)C)c2C#N)C(C)(C)N1 | 21 | -13 | 89* | -30 | -21
NC(=O)NC(c1ccccc1)c1cccc2ccccc12 (configuration not stated) | nt | -6 | -10 | nt | nt
CCOc1ccc2nc(NC(=O)c3cnc(C)cn3)sc2c1 | -39 | 0 | -32 | -126 | 39*
CCSc1nnc(NC(=O)Cc2cccc(OC)c2)s1 | -36 | -14 | 26 | 47 | 36*
Cc1ccc2nc(/C(C#N)=C\c3ccc(N4CCOCC4)o3)[nH]c2c1 | 16 | 20 | -38 | -11 | -16
CCCCNC(=O)C1CCN(C/C(C)=C/c2ccccc2)CC1 | -2 | 9 | -17 | 0 | 2
Oc1ccc(Nc2nc3ccccc3nc2Nc2ccc(O)cc2)cc1 | -23 | 94* | nt | 2 | 23
N/C(Cc1cccs1)=N\OC(=O)COc1ccc(Br)cc1 | 60* | 13 | -16 | 3 | -60
COc1ccc2c(c1)c1nc(SCC(C)C)n(CCO)c(=O)c1n2C | 7 | -6 | -32 | 4 | -7
O=C(OCn1nnc2ccccc2c1=O)c1cn(-c2ccccc2)nc1-c1cccnc1 | 98* | -1 | -24 | -7 | -98
Cc1ccc(C)c(N2CCN(C(=O)c3ccc(CS(=O)(=O)c4ccccc4C)o3)CC2)c1 | 11 | 20 | 8 | -23 | -11
CCCS(=O)(=O)N1CCC(C(=O)NCC2CCCO2)CC1 (configuration not stated) | -2 | 12 | -30 | -12 | 2
Cc1cc(C)c(S(=O)(=O)/N=C2\C=CC(=O)C(Cl)=C2)c(C)c1 | -31 | 2 | -5 | 23 | 31*
CN(c1ccc(C(=O)NCCSC(C)(C)C)cc1)S(C)(=O)=O | -5 | 6 | 9 | 87* | 5
Cc1ccc(NCC(=O)N/N=C\c2ccc([N+](=O)[O-])o2)cc1 | 5 | 0 | -3 | -39 | -5
Cc1cc(NC(=O)CSc2nc(-c3cccs3)cc(C(F)(F)F)n2)no1 | 6 | 53* | 21 | -42 | -6
O=C(COc1ccccc1)Nc1ccccc1N1CCN(c2ccccc2)CC1 | 42* | 11 | 0 | 0 | -42
Cn1c(=O)c2cc(S(=O)(=O)NCCC(=O)NCCC3=CCCCC3)ccc2n(C)c1=O | 27 | 5 | -38 | 7 | -27
NC(=O)COC(=O)CCCc1c[nH]c2ccccc12 | -8 | 94* | 79* | 14 | 8
COc1ccc2c(C(=O)CN3CCN(CCO)CC3)c[nH]c2c1 | 6 | 17 | -11 | -8 | -6
